We go through 97 compounds from ChEMBL document CHEMBL3988442, “University of Dundee, Small-Polar-MMV Screening Library” (2021).

Hit rate of the full screen: of about 48,000 compounds, about 13,000 (27%) showed an effect of 50% or more. The list shows a part of the results.

For this assay, the system named is Wolbachia pipientis. Kind of assay: Anti-Wolbachia Cell-Based Screen. In kind it is functional. Also on record: scale not given: in the data most compounds retested in dose-response had high values. To be noted: 5 µM.
For `Cn1ccnc1-c1noc(NCc2ccccc2)n1`, the “Percent Effect” value is given as -0.05664%.
The result for `CCc1nc(C)cn1C(=O)Nc1ccc(C)cc1` reads 109.3%; that for `CC(O)CN(Cc1cccc(C(N)=O)c1)c1ccccc1` (configuration not stated), -3.401%.
For `Cc1nnc2n1CCN(C(=O)c1cn(-c3ccc(F)cc3)nn1)C2`, the “Percent Effect” value amounted to 133.8%.
Take `NC(=O)c1ccc(-n2ccnc2C2CC2)cc1N1CCCC1`: the “Percent Effect” value was 30.18%.
As for `CCCS(=O)(=O)N1CCC2(CCCN(Cc3cccc(F)c3F)C2=O)C1` (configuration not stated), the “Percent Effect” value was -35.96%.
The result for `c1cnnc(-c2noc(CCN3CCCO3)n2)c1` reads 93.6%; that for `Cc1ccc(NC2CCN(C(=O)c3cccn3C)CC2)nn1`, 4.199%.
The value for `O=C(c1ccc(Cl)c(Cl)c1)N1CCCCC1C1OCCO1` (configuration not stated) was 4.358%.
Regarding `Cc1nc(CN2CCOC(Cn3cncn3)C2)nc2ccccc12` (configuration not stated), the “Percent Effect” value was -10.51%.
The result for `COc1ccc(C2CC(=O)Nc3c2cnn3C2CCCC2)cc1` (configuration not stated) reads -0.6699%; that for `O=C(NC[C@H]1OC[C@@H](NC2CCC(F)(F)CC2)[C@@H]1O)c1ccccc1`, -10.21%.
The result for `CN(Cc1cc2n(n1)CCCN(C(=O)N1CCCC1)C2)Cc1nccs1` reads 94.61%; that for `Cc1ccc(NC2COC3(CCN(Cc4ccn(C)n4)CC3)C2)nn1.O=C(O)C(F)(F)F` (configuration not stated), -6.198%.
The value for `COCc1noc(-c2ccc(N3CCC[C@H]3CO)nc2)n1` was 11.1%.
On to `Cc1oncc1C(=O)N1CCC2(CCN(Cc3cccc(F)c3)C2=O)C1` (configuration not stated), for which the “Percent Effect” value is on record as 82.89%.
The result for `Cc1ccc(N2CCCc3sc(C(=O)NCCO)nc32)nn1` reads -4.347%; that for `Cc1ccc2cc(C3(O)CCN(C(=O)CSC(C)C)CC3)ccc2n1`, 8.492%.
The result for `O=C(O)[C@]12CCCN(Cc3ccccn3)[C@@H]1CCN(c1cnccn1)C2` reads -12.33%; that for `CCCn1cnnc1CN(C)C(=O)C1CCC(=O)N(C2CCCC2)C1` (configuration not stated), -9.656%.
The value for `O=C1COc2cc(S(=O)(=O)NCCC3=CCCCC3)c(Br)cc2N1` was 12.05%; that for `Cc1cccc(N2CCC(N3CCC4(CCCNC4=O)C3)CC2)c1C` (configuration not stated) was 11.3%.
Turning to `O=C(Cc1ccc(O)c(Cl)c1)N1CCCCC1CCn1cccn1` (configuration not stated), the “Percent Effect” value is recorded as -6.522%.
The result for `COc1ccc(OC)c(C(=O)Nc2cccnc2-n2cncn2)c1` reads 13.43%; that for `O=C(O)C(F)(F)F.c1ccc(CN2CCc3ncnc(-c4ccoc4)c3CC2)nc1`, -8.699%.
The result for `NCCC1CN(c2nc(-c3ccccc3)nc3c2CCNC3)CCO1` (configuration not stated) reads -13.03%; that for `O=C(c1ccc2cccc(F)c2n1)N1CCN(CCn2cncn2)CC1`, -17.81%; that for `Cc1cnn(CC2CCCN2C(=O)c2csc(C3CC3)n2)c1` (configuration not stated), 86.35%.
Take `CC(C)Cc1noc(CN(C)C2CCCC2)n1`: the “Percent Effect” value was -3.332%.
For `CCc1nnc2n1CCN(Cc1csc(NC(C)=O)n1)C2`, the “Percent Effect” value came to 125.2%.
Consider `Cc1ccc(CNC(=O)N2CCOCC2C2CC2)cc1F` (configuration not stated), for which the “Percent Effect” value was -8.546%.
The result for `Cc1ccc(CN2Cc3cnn(C)c3C(COCC3CC3)C2)o1` (configuration not stated) reads 20.07%.
As to `CCS(=O)(=O)Nc1ccc2c(c1)C1(CCOCC1)CN2C.O=C(O)C(F)(F)F`, the “Percent Effect” value worked out at 89.45%.
As for `CC(CCc1cccc(F)c1)NC(=O)NCc1ncnn1C` (configuration not stated), the “Percent Effect” value is recorded as -8.39%.
For the compound `CCn1cc(CN2CCCN(C(=O)c3sccc3C#N)CC2)cn1`, the “Percent Effect” value is -3.745%.
The value for `CCN(CC1CC1)C(=O)NCc1nnc2n1CCC2` was 96.27%.
The result for `N#Cc1ccc(C(=O)N2CCC(Oc3ccc(C#N)cn3)CC2)cc1` reads -11.6%; that for `CCc1ccc(C(=O)NCCCC2(C3OCCO3)CCOCC2)cc1`, -33.3%; that for `CCN(CC(=O)N(C)C)C(=O)C(C)(C)c1ccc2c(c1)OCCO2`, -3.526%.
The result for `CC(=O)NC1CC(C)(C)Cc2c1cnn2-c1cccc(F)c1` (configuration not stated) reads 27.72%; that for `COc1ccccc1C1CNC(=O)c2nc(-c3cnn(C)c3)[nH]c2C1` (configuration not stated), -3.18%; that for `Cc1cnc(CNS(=O)(=O)CCC2CCCO2)o1` (configuration not stated), -9.077%.
On to `Cc1nc(N(C)C2CCCCC2)ncc1C(C)NC(=O)c1cccnc1` (configuration not stated), for which the “Percent Effect” value was 7.363%.
As to `Cc1ccccc1CN1CCCN(CCN2CCOC2=O)CC1`, the “Percent Effect” value is listed as 6.019%.
The value for `Cc1csc2ncc(-c3ccnc(N4CCCC4)n3)c(=O)n12` was 95.07%; that for `CC(C)CNC(=O)C1=NOC2(CCN(Cc3cccc(C#N)c3)C2)C1` (configuration not stated) was 102.8%; that for `COc1ccc(CN2CCCn3cnc(COCC4CC4)c3C2)cc1.O=C(O)C(F)(F)F` was -1.756%.
Consider `CC(Cn1ccnc1)NC(=O)C1(c2ccc(F)cc2)CC1` (configuration not stated), for which the “Percent Effect” value was 6.075%.
`CCSc1ncc(CN2CCN(c3nc(C)ncc3C)CC2)cn1`: the “Percent Effect” value was 0.05242%.
For the compound `CCOC(=O)c1cn(CC(O)c2ccccc2OC)nn1` (configuration not stated), the “Percent Effect” value stood at -11.75%.
Regarding `O=C(NCc1cc(Cl)ccn1)NCc1ccco1`, the “Percent Effect” value is recorded as -0.04027%.
The result for `COCCn1cc(C(=O)N2CCCC2c2cccc(C)c2)ccc1=O` (configuration not stated) reads 1.918%; that for `COc1ccccc1NCC(=O)NCc1scnc1C`, -10.76%; that for `COCC(C)NC(=O)c1cncc(Br)c1` (configuration not stated), 15.5%.
Take `Cc1cccc2c(=O)n(C(C)Cc3cccnc3)cnc12` (configuration not stated): the “Percent Effect” value is reported as 5.15%.
The result for `O=S(=O)(CCN1CCCCC1Cn1cncn1)c1ccccc1` (configuration not stated) reads 104.1%; that for `Cc1ccc(CN2CC[C@H]3OCC[C@@H](C(=O)NCC4CC4)[C@@H]3C2)s1.O=C(O)C(F)(F)F`, -8.513%; that for `Cc1n[nH]c(C)c1Sc1ccccc1NC(=O)N1CCN(C)CC1`, 1.27%.
In the case of `Cn1cc(C2CC(=O)NC23CCN(Cc2nccs2)CC3)cn1` (configuration not stated), the “Percent Effect” value amounted to 86.17%.
The result for `CC(C)C(=O)N1CCN(C(=O)CCc2nnc(-c3ccccc3)o2)CC1` reads -5.371%; that for `CCOC(C)c1nc(CN2CCC(C3OCCO3)CC2)cs1` (configuration not stated), -5.348%.
The result for `O=C(O)C(F)(F)F.O=C(O)C(F)(F)F.O=C(c1ccnnc1)N1CCN(Cc2cccnc2)c2ncccc2C1` reads 97.06%.
Turning to `Cn1cc(-c2csc(N3CCSCC3)n2)cn1`, the “Percent Effect” value is listed as -8.104%.
The result for `CCN(CC)C(=O)[C@@H]1C[C@@H](N)CN1C(=O)c1cc2c([nH]c1=O)CCC2` reads -5.971%.
Consider `CC(=O)N1C[C@@H]2CC[C@H](C1)N(C(=O)CCc1n[nH]c3c1CCCC3)C2`, for which the “Percent Effect” value is given as -10.18%.
Consider `CCCc1cc(N2CCCCC2Cn2cc(C)cn2)n2ncnc2n1` (configuration not stated), for which the “Percent Effect” value stood at -0.9521%.
The value for `CC(C)COCC(NC(=O)CSc1nnc[nH]1)c1ccco1` (configuration not stated) was 34.68%; that for `Cc1ncccc1Oc1nccnc1C1CCN(S(C)(=O)=O)CC1` was 120.9%; that for `CNc1cncc(C2CCCN2C(=O)CCn2ccnc2C(C)C)n1` (configuration not stated) was 103%.
The result for `CCC(CO)N(Cc1ccncc1)Cc1c[nH]nc1-c1ccc(F)cc1` (configuration not stated) reads -8.532%; that for `CN(C)S(=O)(=O)N1CCC2(CC1)CC(Oc1ccccn1)CO2.O=C(O)C(F)(F)F` (configuration not stated), -11.89%; that for `CN(C)C(CNC(=O)OCC(F)(F)F)c1ccsc1` (configuration not stated), 23.12%.
The result for `Cc1noc(C)c1Cn1cc(I)cc(C)c1=O` reads 13.31%; that for `Cn1cnc2c1C(COCc1ccccc1)N(Cc1ccccn1)CC2.O=C(O)C(F)(F)F.O=C(O)C(F)(F)F` (configuration not stated), 9.45%; that for `O=C(C1CCN(c2nc3nc[nH]c(=O)c3s2)CC1)N1CCCCC1`, 84.01%.
With `FC1(F)CCN(Cc2cccnc2)CC12CCN(c1ccccc1)C2.O=C(O)C(F)(F)F.O=C(O)C(F)(F)F.O=C(O)C(F)(F)F` (configuration not stated), the “Percent Effect” value is 93.27%.
The value for `Cc1cccc(CN2CCCC(O)(CNCc3cccc(F)c3)C2=O)c1` (configuration not stated) was -1.044%; that for `O=C(O)C(F)(F)F.O=C(O)C(F)(F)F.c1cnc(N2CC[C@@H]3O[C@@H](COCc4cccnc4)CC[C@@H]32)nc1` was -9.534%; that for `Cc1nc(CN2CCCn3c(nc(Cn4ccnc4)cc3=O)C2)cs1` was 17.01%.
Turning to `Cc1noc(C)c1CN(C)C(=O)NC1CCN(C2CC2)CC1`, the “Percent Effect” value is reported as -39.67%.
Turning to `C=Cc1ccc(C(=O)N2CCCC(Nc3ccc(OC)cc3)C2)cc1` (configuration not stated), the “Percent Effect” value is on record as 13.35%.
With `COc1cccc(-c2n[nH]cc2-c2nc(CC3CCN(C)CC3)no2)c1`, the “Percent Effect” value is listed as -18.5%.
`CCC(=O)N1CCCCC1c1nc(O)c2c(n1)CN(C(=O)C1CC1)CC2` (configuration not stated): the “Percent Effect” value came out at 109.8%.
Take `CC(C)c1nnc2n1CCN(CC(=O)Nc1nncs1)C2`: the “Percent Effect” value is given as 3.103%.
As for `O=C(O)CC(O)(CC(=O)O)C(=O)O.O[C@]1(c2ccccn2)CC[C@@H]2CN(Cc3cccc4ncccc34)C[C@@H]21`, the “Percent Effect” value came to -10.13%.
Turning to `Cc1oc(-c2ccc(F)cc2)nc1CN1CCOCS1(=O)=O`, the “Percent Effect” value was 1.059%.
Regarding `CCC(C)NC(=O)CS(=O)(=O)Cc1ccccc1Cl` (configuration not stated), the “Percent Effect” value is reported as -0.4939%.
Consider `Cc1ccc(N2N=C(C(=O)O)S(=O)(=O)c3cccnc32)cc1`, for which the “Percent Effect” value is 88.09%.
The value for `Cc1nccn1-c1cc(CNS(=O)(=O)N2CCCC(C)C2)ccn1` (configuration not stated) was 1.62%; that for `COc1cccc(Cl)c1C(C(=O)O)N(C)Cc1nnc(C)o1` (configuration not stated) was 7.233%.
The value for `Cc1nc(C)n(CC2CN(c3ncccc3C#N)CCO2)n1` (configuration not stated) was 109.9%.
Regarding `CC(C)NC(=O)N1CCC2(CC1)Cc1ccccc1CN(C)C2=O`, the “Percent Effect” value turned out to be 105%.
The value for `O=C(c1ccc2cccnc2n1)N(Cc1ccsc1)CC1CCCO1` (configuration not stated) was -29.46%; that for `Cl.O=C(c1ccccc1F)N1CC2(CCNCC2)c2cc(Cl)ccc21` was 106.3%; that for `Cc1cnc(-c2nc(C3CCN(Cc4ccccc4Cl)CC3)no2)cn1` was 142.3%.
The result for `O=C(Cc1cnc(-c2c(Cl)cccc2Cl)s1)N1CCOCC1` reads 134.1%.
Regarding `CC(=O)c1cc(CN2C[C@@H](N(C)C)[C@H](C(C)C)C2)cs1`, the “Percent Effect” value is 13.8%.
